# “And” between values parts separate entries of the source, which are not always exact repeats. Equal entries are not always repeated. Records with an inconclusive call do not appear. Where a call stands in place of a potency, no number is given. The source made the active and inactive calls. Unless noted, the call rests on the fitted dose curve.
# Legend:
# [1] = molecular target: Estrogen receptor (Homo sapiens) (UniProt P03372); assay: qHTS assay for small molecule agonists of estrogen receptor alpha signaling (AID 588514); further: nearly all actives have a fitted effect of over 70% in size
# Sequence of Estrogen receptor (Homo sapiens) (P03372 whole entry, looked up): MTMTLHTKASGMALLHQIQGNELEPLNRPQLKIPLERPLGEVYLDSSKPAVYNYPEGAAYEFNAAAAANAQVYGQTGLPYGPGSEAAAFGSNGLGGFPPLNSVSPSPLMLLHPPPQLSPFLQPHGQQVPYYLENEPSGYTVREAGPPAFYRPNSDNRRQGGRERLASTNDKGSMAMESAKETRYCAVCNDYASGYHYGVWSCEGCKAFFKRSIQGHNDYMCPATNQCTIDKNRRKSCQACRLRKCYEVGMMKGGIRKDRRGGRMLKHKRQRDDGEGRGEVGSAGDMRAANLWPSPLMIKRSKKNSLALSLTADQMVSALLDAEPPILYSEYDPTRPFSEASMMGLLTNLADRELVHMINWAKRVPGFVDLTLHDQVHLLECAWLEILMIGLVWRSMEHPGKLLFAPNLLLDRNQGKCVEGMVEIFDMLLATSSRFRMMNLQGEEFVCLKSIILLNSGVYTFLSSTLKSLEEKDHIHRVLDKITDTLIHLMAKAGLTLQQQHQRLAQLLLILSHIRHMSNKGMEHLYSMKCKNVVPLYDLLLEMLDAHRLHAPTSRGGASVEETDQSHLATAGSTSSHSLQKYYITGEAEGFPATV
# Outline: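 Fluorescence from CCF4 cleavage reports ER-alpha-driven beta-lactamase expression in HEK 293 cells treated 18 hrs at 37 C. Data normalized to 17-beta-estradiol (20 nM) and DMSO, fitted to Hill equation.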
# [2] = molecular target: Bile acid receptor (Homo sapiens) (UniProt Q96RI1); assay: qHTS assay for small molecule agonists of farnesoid X receptor signaling (AID 588527); conditions: HEK293T FXR-UAS-bla, beta-lactamase ratio, 16 h; activation: stronger effect = higher value; further: series mostly up to about 77 µM
# Sequence of Bile acid receptor (Homo sapiens) (Q96RI1 whole entry, looked up): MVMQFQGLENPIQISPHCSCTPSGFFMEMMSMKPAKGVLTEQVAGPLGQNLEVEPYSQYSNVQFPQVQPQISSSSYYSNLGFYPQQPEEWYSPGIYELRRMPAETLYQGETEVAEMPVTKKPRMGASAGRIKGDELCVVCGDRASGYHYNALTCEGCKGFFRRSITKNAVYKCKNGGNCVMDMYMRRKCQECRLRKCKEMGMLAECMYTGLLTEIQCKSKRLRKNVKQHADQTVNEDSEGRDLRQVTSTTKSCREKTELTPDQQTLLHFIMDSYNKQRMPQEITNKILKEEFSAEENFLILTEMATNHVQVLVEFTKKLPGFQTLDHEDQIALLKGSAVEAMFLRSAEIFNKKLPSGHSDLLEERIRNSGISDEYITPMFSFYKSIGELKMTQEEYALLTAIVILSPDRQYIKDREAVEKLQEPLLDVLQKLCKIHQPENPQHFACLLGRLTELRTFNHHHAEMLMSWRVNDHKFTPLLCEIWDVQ
# Outline: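 Quantitative HTS used FXR-UAS-bla HEK293T cells with 16 h compound incubation at 37 C. EC50 values came from concentration-response curves normalized to chenodeoxycholic acid.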
# [3] = qHTS assay for small molecule agonists of retinoid X receptor alpha signaling (AID 588544); conditions: HEK293T RXRa-UAS-bla, beta-lactamase reporter, 18 h; 530 nm emission
# [4] = molecular target: Thyroid hormone receptor beta (Homo sapiens) (UniProt P10828); assay: qHTS assay for small molecule antagonists of thyroid hormone receptor beta signaling (AID 588547; active means well fitted inhibition curve with a large enough effect in the signal ratio, with a control signal flat, not every such curve was filed as active; the % refers to the signal ratio; further: potency means the concentration at half of the fitted maximal effect;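 on activity change % (negative = inhibition): cells stimulated with 0.4 nM T3 agonist during compound exposure; series mostly up to about 77 µM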); conditions: TR-UAS-bla HEK293, beta-lactamase ratio, antagonist mode, 18 h
# Sequence of Thyroid hormone receptor beta (Homo sapiens) (P10828 whole entry, looked up): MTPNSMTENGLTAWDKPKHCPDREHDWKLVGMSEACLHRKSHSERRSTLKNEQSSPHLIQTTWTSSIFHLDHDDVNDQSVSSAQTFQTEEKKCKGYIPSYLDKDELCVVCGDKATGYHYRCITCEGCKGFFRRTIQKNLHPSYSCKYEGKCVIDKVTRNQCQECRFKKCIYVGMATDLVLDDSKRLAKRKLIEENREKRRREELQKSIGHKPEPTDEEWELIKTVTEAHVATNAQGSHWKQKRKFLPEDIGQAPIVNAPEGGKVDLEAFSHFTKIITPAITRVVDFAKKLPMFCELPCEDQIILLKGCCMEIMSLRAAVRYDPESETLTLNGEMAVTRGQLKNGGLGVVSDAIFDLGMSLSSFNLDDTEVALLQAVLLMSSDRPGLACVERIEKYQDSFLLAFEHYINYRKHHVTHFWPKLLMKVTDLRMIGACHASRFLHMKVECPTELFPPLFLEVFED
# Outline: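 Inhibition of T3-driven (0.4nM final) beta-lactamase reporter activity was measured over 0.59 nM to 92 uM compound after 18 h at 37 C. The cells were GripTite HEK293 TR-UAS-bla in charcoal/dextran-stripped serum, with CCF4 ratio read-out and IC50 from Hill fits.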
# [5] = qHTS assay for small molecule agonists of the antioxidant response element (ARE) signaling pathway (AID 651741; active means well fitted activation curve with a large enough effect in the signal ratio; the % refers to the signal ratio; further: potency means the concentration at half of the fitted maximal effect)
# Outline: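 Agonist activity is measured as ARE-driven beta-lactamase expression in a stable HepG2 reporter line, using 16 h compound treatment at 37 C and a FRET substrate fluorescence readout after 2 h.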
# [6] = qHTS assay for small molecule activators of the nuclear factor-kappa B (NF-kB) signaling pathway (AID 651749; active means well fitted activation curve with a large enough effect in the signal ratio; the % refers to the signal ratio; further: series mostly up to about 77 µM); conditions: NF-kB-bla ME-180 cells, beta-lactamase FRET ratio, 16 h; activation: stronger effect = higher value
# Outline: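 FRET-based beta-lactamase detection in ME-180 cells reports NF-kB response-element-driven transcription following overnight (16 hr) compound treatment.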
# [7] = qHTS assay for small molecule activators of the human pregnane X receptor (PXR) signaling pathway (AID 720659; call rule not given here)
# [8] = molecular target: Cytochrome P450 3A4 (Homo sapiens) (UniProt P08684); assay: qHTS Assay for Inhibitors and Substrates of Cytochrome P450 3A4 (AID 884; active means well fitted curve in the direction sought with a large enough effect; an effect the other way counts as inactive or inconclusive; further: potency means the concentration at half of the fitted maximal effect; nearly all actives have a fitted effect of over 50% in size)
# Sequence of Cytochrome P450 3A4 (Homo sapiens) (P08684 whole entry, looked up): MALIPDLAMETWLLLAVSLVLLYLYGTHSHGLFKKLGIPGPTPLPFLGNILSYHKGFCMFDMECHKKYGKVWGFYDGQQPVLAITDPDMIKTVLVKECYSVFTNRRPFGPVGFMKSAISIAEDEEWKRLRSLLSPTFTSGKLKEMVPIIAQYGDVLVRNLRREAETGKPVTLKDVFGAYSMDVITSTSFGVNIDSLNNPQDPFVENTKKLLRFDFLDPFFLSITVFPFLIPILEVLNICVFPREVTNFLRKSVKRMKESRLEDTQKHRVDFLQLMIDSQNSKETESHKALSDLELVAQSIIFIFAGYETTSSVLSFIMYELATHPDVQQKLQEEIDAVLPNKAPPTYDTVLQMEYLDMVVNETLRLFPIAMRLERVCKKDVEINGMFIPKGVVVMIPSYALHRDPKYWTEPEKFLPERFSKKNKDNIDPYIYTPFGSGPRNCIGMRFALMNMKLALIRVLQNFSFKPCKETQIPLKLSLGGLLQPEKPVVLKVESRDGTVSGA
# Outline: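 Luminescent readout of luciferin produced by CYP3A4 (20 nM) dealkylation of Luciferin-PPXE, 25 uM (its KM). NADPH-driven reaction ran 60 min at RT after 10 min compound preincubation; data scaled to 57 uM ketoconazole as 100% inhibition.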
# [9] = molecular target: Cytochrome P450 3A4 (Homo sapiens) (UniProt P08684); assay: qHTS Assay for Activators of Cytochrome P450 3A4 (AID 885; active means well fitted curve in the direction sought with a large enough effect; an effect the other way counts as inactive or inconclusive; further: nearly all actives have a fitted effect of over 65% in size)
# Outline: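 Using 20nM recombinant human CYP3A4 in potassium phosphate (200mM), substrate Luciferin-PPXE at 25uM, luminescent luciferin detection followed a 60-min RT NADPH reaction; data scaled to 57 uM ketoconazole.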
# [10] = molecular target: Glucocorticoid receptor (Homo sapiens) (UniProt P04150); assay: qHTS assay for small molecule antagonists of glucocorticoid receptor signaling (AID 588533; active means well fitted inhibition curve with a large enough effect in the signal ratio, with a control signal flat, not every such curve was filed as active; the % refers to the signal ratio;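 further: cells stimulated with 2 nM dexamethasone as agonist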; further: potency means the concentration at half of the fitted maximal effect)
# Sequence of Glucocorticoid receptor (Homo sapiens) (P04150 whole entry, looked up): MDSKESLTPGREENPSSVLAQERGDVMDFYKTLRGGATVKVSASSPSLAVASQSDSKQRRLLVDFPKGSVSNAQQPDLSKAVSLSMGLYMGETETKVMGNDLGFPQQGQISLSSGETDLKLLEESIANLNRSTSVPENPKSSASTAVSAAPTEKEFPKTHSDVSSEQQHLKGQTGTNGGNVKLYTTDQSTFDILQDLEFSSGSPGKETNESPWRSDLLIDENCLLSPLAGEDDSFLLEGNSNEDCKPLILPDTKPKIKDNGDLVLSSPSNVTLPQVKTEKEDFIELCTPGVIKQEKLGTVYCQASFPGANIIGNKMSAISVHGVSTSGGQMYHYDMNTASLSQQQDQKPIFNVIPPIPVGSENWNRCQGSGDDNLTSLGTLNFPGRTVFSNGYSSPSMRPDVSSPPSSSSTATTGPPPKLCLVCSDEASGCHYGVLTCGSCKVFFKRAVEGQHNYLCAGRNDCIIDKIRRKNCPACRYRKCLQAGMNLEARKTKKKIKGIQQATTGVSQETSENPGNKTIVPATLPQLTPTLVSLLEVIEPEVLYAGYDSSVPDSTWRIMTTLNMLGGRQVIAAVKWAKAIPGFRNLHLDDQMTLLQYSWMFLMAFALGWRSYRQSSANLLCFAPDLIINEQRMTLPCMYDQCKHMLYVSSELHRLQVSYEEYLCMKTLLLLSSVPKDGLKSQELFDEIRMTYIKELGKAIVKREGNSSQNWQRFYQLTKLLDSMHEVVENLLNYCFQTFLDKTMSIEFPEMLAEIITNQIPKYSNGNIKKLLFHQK
# Outline: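 Antagonist-mode qHTS: compound titrations added to GRE-bla HeLa cells, then dexamethasone 2 nM final; 18 h, 37 C. CCF4 FRET fluorescence normalized to dexamethasone and DMSO; IC50 from Hill fit.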
# [11] = molecular target: Androgen receptor (Homo sapiens) (UniProt P10275); assay: qHTS assay for small molecule agonists of androgen receptor signaling (AID 588515; active means well fitted curve in the direction sought with a large enough effect in the signal ratio, with a control signal flat; the % refers to the signal ratio); conditions: AR-UAS-bla HEK293, beta-lactamase ratio, agonist 16 h; stronger effect = higher value
# Sequence of Androgen receptor (Homo sapiens) (P10275 whole entry, looked up): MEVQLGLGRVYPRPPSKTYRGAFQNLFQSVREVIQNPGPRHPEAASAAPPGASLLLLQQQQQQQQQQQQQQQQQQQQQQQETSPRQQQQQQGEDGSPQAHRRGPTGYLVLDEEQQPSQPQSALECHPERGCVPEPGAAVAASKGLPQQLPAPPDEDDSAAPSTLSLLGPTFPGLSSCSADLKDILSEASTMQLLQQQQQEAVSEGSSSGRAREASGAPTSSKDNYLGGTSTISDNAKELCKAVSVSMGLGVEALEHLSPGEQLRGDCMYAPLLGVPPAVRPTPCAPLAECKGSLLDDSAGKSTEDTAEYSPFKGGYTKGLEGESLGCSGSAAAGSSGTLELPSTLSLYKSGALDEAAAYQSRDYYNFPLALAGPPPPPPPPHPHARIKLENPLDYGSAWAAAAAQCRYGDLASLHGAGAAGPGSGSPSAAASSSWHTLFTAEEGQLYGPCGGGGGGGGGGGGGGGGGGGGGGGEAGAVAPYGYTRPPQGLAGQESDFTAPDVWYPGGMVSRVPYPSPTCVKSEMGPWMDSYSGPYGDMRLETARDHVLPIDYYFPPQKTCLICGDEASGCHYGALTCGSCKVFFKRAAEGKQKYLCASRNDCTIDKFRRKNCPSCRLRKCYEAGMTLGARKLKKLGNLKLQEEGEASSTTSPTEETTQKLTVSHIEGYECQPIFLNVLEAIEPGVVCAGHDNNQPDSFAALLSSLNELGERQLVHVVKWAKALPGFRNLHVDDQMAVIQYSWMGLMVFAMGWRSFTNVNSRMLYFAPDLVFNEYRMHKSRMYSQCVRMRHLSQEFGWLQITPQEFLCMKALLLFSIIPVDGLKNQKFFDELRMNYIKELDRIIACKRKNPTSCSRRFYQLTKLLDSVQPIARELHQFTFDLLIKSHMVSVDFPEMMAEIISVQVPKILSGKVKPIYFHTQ
# Outline: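 Stimulation of an AR-responsive β-lactamase reporter in GripTite HEK293 cells was measured after 16 h compound exposure at 37 °C, via CCF4 fluorescence after 2 h RT. EC50 from Hill fits, normalized to R1881 at 30 nM.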
# [12] = molecular target: Androgen receptor (Homo sapiens) (UniProt P10275); assay: qHTS assay for small molecule antagonists of androgen receptor signaling (AID 588516; active means well fitted curve in the direction sought with a large enough effect in the signal ratio, with a control signal flat, not every such curve was filed as active; the % refers to the signal ratio)
# Outline: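 AR-UAS-bla-GripTite HEK 293 cells (2000/well, 5 h at 37 C) received compound titrations, then R1881 at 10 nM final; after 16 h at 37 C, CCF4 dye 2 h RT, beta-lactamase fluorescence read; IC50 from Hill fits.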
# [13] = molecular target: Bile acid receptor (Homo sapiens) (UniProt Q96RI1); assay: qHTS assay for small molecule antagonists of farnesoid X receptor signaling (AID 588526); further: potency means the concentration at half of the fitted maximal effect
# Outline: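 Beta-lactamase reporter antagonist mode: HEK293T FXR-UAS-bla cells, titrated compound, CDCA stimulation, 16 h 37 C, CCF4 dye 2 h RT. Data normalized to CDCA 50 uM and DMSO; Hill-fit IC50.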
compound,measurement,setting,value
CO/N=C(/C(=O)OC)c1ccccc1COc1ccccc1C,Potency,[1],inactive
same,activation,[2],-0.265% (inactive)
same,max response,[3],13.9%
same,activity change % (negative = inhibition),[4],-29.5% (inactive)
same,Potency,[5],12.2 µM (active)
same,activation,[6],-0.43% (inactive)
same,outcome,[7],inactive
CCOP(=S)(OCC)SCn1c(=O)oc2cc(Cl)ccc21,Potency,[8],0.794 µM (active)
same,Potency,[9],inactive
same,Potency,[1],inactive
same,activation,[2],-2.19% (inactive)
same,Potency,[10],inactive
same,activity change % (negative = inhibition),[4],-26.9% (inactive)
same,Potency,[5],27.3 µM (active)
CCCCNC(=O)OCC#CI,Potency,[1],inactive
same,activation,[2],1.93% (inactive)
same,outcome,[7],inactive
CCOP(=O)(OCC)OP(=O)(OCC)OCC,activation,[11],5.85% (inactive)
same,Potency,[12],inactive
same,Potency,[13],inactive
same,activation,[2],2.91% (inactive)
same,max response,[3],-12.7%
same,Potency,[5],inactive
CCC(C)Nc1c([N+](=O)[O-])cc(C(C)(C)C)cc1[N+](=O)[O-] (centres undefined),Potency,[1],inactive
same,Potency,[10],inactive
same,max response,[3],-9.41%
CS/C(C)=N/OC(=O)N(C)SN(C)C(=O)O/N=C(\C)SC,activation,[11],-1.29% (inactive)
same,Potency,[12],inactive
same,Potency,[13],inactive
same,activation,[2],3.69% (inactive)
same,Potency,[10],inactive
same,activity change % (negative = inhibition),[4],-7.26% (inactive)
same,Potency,[5],inactive
same,activation,[6],-0.513% (inactive)
same,outcome,[7],inactive
CON(C)C(=O)Nc1ccc(Cl)c(Cl)c1,Potency,[1],inactive
same,Potency,[10],inactive
same,max response,[3],-3.25%
same,activation,[6],-2.01% (inactive)
O=S(=O)(c1ccc(Cl)cc1)c1cc(Cl)c(Cl)cc1Cl,Potency,[1],inactive
same,activation,[2],3.42% (inactive)
same,Potency,[10],inactive
same,activity change % (negative = inhibition),[4],6.33% (inactive)
same,Potency,[5],27.3 µM (active)
same,activation,[6],1.59% (inactive)
CC(C)(C)C(O)/C(=C\c1ccc(Cl)cc1Cl)n1cncn1 (centres undefined),Potency,[1],inactive
same,activation,[2],1.69% (inactive)
same,Potency,[10],35.5 µM (active)
same,activity change % (negative = inhibition),[4],-35.6% (inactive)
CCC[CH2][Sn]([Cl])([CH2]CCC)[CH2]CCC,Potency,[1],inactive
same,Potency,[13],35.5 µM (active)
same,max response,[3],-0.857%
same,Potency,[5],24.3 µM (active)
CN/C(=N\[N+](=O)[O-])NCc1cnc(Cl)s1,Potency,[1],inactive
same,max response,[3],-16.2%
same,outcome,[7],inactive
Brc1ccc(Oc2ccccc2)cc1,Potency,[1],inactive
same,Potency,[10],inactive
same,max response,[3],-12.9%
same,activity change % (negative = inhibition),[4],-9.48% (inactive)
same,activation,[6],-2.79% (inactive)
same,outcome,[7],inactive
CCC(C)(C)c1ccc(O)c(C(C)(C)CC)c1,Potency,[1],inactive
same,Potency,[13],inactive
same,Potency,[5],61.1 µM (active)
CC(C)[C@@H](Nc1ccc(C(F)(F)F)cc1Cl)C(=O)OC(C#N)c1cccc(Oc2ccccc2)c1 (some centres undefined),Potency,[1],inactive
same,Potency,[10],inactive
CNC(=O)Oc1cccc(N=CN(C)C)c1,Potency,[1],inactive
same,Potency,[13],inactive
same,max response,[3],1.64%
same,activity change % (negative = inhibition),[4],4.27% (inactive)
same,outcome,[7],inactive
N#CC(CCc1ccc(Cl)cc1)(Cn1cncn1)c1ccccc1 (centres undefined),Potency,[1],inactive
same,Potency,[10],inactive
same,Potency,[5],68.6 µM (active)
same,activation,[6],2.24% (inactive)
C=CCOC(=O)C(C)(C)OC(=O)c1cc(-n2c(=O)cc(C(F)(F)F)n(C)c2=O)ccc1Cl,Potency,[1],inactive
same,Potency,[10],inactive
same,max response,[3],-7.31%
same,activity change % (negative = inhibition),[4],-9.78% (inactive)
CC(C)C1(C)N=C(c2ncccc2C(=O)O)NC1=O (centres undefined),Potency,[1],inactive
same,Potency,[13],inactive
same,Potency,[10],inactive
same,max response,[3],-12.1%
same,activity change % (negative = inhibition),[4],2.89% (inactive)
same,Potency,[5],inactive
same,outcome,[7],inactive
CC1(C)CON(Cc2ccccc2Cl)C1=O,Potency,[1],inactive
same,max response,[3],5.44%
same,activity change % (negative = inhibition),[4],0.368% (inactive)
same,Potency,[5],inactive
COc1cc(OC)nc(NC(=O)NS(=O)(=O)c2ncccc2C(F)(F)F)n1,activation,[11],3.3% (inactive)
same,Potency,[12],inactive
same,Potency,[13],inactive
same,activation,[2],-0.618% (inactive)
same,Potency,[10],inactive
same,max response,[3],-4.69%
same,activation,[6],-0.0953% (inactive)
same,outcome,[7],inactive
COC(=O)N(C(=O)N1COC2(C(=O)OC)Cc3cc(Cl)ccc3C2=N1)c1ccc(OC(F)(F)F)cc1 (centres undefined),Potency,[1],inactive
COc1cc(OC)nc(NC(=O)NS(=O)(=O)c2cc(NC=O)ccc2C(=O)N(C)C)n1,activation,[11],1.85% (inactive)
same,Potency,[12],inactive
same,Potency,[13],inactive
same,activation,[2],-1.24% (inactive)
same,Potency,[10],inactive
same,max response,[3],-3.56%
same,activity change % (negative = inhibition),[4],-8.65% (inactive)
same,activation,[6],1.99% (inactive)
same,outcome,[7],inactive
CCSC(=O)N(CC)C1CCCCC1,Potency,[1],inactive
same,Potency,[13],inactive
same,Potency,[10],inactive
same,max response,[3],-3.68%
same,activation,[6],1.91% (inactive)
same,outcome,[7],inactive
Cn1c(-c2ccccc2)cc(-c2ccccc2)[n+]1C,Potency,[1],inactive
same,max response,[3],12.1%
Cc1cc(Cl)ccc1O[C@H](C)C(=O)O,Potency,[1],inactive
same,max response,[3],-13.3%
same,activity change % (negative = inhibition),[4],17.7% (inactive)
same,activation,[6],0.599% (inactive)
same,outcome,[7],inactive
O=C(O)C(F)(F)C(F)(F)C(F)(F)C(F)(F)C(F)(F)C(F)(F)C(F)(F)C(F)(F)F,Potency,[1],inactive
same,Potency,[13],inactive
same,Potency,[10],inactive
same,activity change % (negative = inhibition),[4],1.6% (inactive) and 0.325% (inactive)
same,Potency,[5],24.3 µM (active)
same,outcome,[7],inactive
CC1=C(C(=O)Nc2ccccc2)S(=O)(=O)CCO1,Potency,[1],inactive
same,activation,[2],-2.72% (inactive)
same,Potency,[4],39.8 µM (active)
same,Potency,[5],8.63 µM (active)
same,activation,[6],-0.594% (inactive)
same,outcome,[7],inactive
CC1(C)[C@H](C=C(Cl)Cl)[C@H]1C(=O)O[C@H](C#N)c1ccc(F)c(Oc2ccccc2)c1,Potency,[1],inactive
same,Potency,[10],inactive
same,activity change % (negative = inhibition),[4],-23.6% (inactive)
same,activation,[6],4.2% (inactive)
COC(=O)/C=C(\C)OP(=O)(OC)OC,Potency,[1],inactive
same,activation,[2],7.79% (inactive)
same,Potency,[10],inactive
same,Potency,[5],inactive
CC(C)C1(C)N=C(c2nc3ccccc3cc2C(=O)O)NC1=O (centres undefined),Potency,[1],inactive
same,Potency,[13],inactive
same,Potency,[10],inactive
same,activation,[6],-0.622% (inactive)
CCOP(=S)(OCC)SCSP(=S)(OCC)OCC,Potency,[1],inactive
same,Potency,[10],inactive
same,activation,[6],-2.5% (inactive)
CC1(C)C(C(=O)OC(C#N)c2cccc(Oc3ccccc3)c2)C1(C)C (centres undefined),Potency,[1],inactive
same,activation,[2],5.5% (inactive)
same,max response,[3],-5.14%
same,activity change % (negative = inhibition),[4],2.17% (inactive)
same,activation,[6],2.53% (inactive)
